For 83 molecules, activation results are on record in PubChem BioAssay AID624037 (The Scripps Research Institute Molecular Screening Center, 2012).

Each structure is given as a SMILES string. Screen size: about 360,000 compounds; about 700 (0.19%) were called active. For the sample, actives were picked, then their nearest neighbours and some compounds at random. Unmarked numbers belong to inactive results.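 How the source made its calls: active means activation above the run's mean over test compounds plus 3 SD (cut at about 23% in these data); inactive means the rest.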

Chain of Muscarinic acetylcholine receptor M5 (Homo sapiens) (P08912 whole entry, looked up): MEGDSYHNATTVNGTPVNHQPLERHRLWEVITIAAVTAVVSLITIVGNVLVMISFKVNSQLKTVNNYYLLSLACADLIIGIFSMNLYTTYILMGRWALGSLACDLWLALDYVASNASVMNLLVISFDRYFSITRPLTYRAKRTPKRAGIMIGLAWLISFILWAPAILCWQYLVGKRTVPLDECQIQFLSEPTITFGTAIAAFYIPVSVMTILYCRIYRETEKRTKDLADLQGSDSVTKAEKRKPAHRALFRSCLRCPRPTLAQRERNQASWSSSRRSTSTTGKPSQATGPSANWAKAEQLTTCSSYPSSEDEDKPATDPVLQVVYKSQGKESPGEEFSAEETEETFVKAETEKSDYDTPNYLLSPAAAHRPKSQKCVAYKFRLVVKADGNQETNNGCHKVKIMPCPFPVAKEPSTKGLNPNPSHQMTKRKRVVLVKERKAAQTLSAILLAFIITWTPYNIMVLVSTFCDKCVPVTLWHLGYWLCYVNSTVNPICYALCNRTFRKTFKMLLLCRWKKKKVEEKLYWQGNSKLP

The test addresses Muscarinic acetylcholine receptor M5 (Homo sapiens) (UniProt P08912). Kind of test: human M5 muscarinic receptor agonists, primary screen, CHO-K1 cells, Fluo-8 calcium fluorescence (AID 624037).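 Further: signal is peak over basal fluorescence ratio across the kinetic read.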 The note with it: CHO-K1 hM5 cells, at 3 µM, hits give high values, 0% DMSO wells, 100% maximal acetylcholine response.
With `CC1CCN(S(=O)(=O)c2ccc3ncn(CC(=O)N(C)C4CCCCC4)c(=O)c3c2)CC1`, the activation was -0.64%. As to `CCOC(=O)C1=C(CC)OC(N)=C(C#N)C1c1ccc(F)cc1F` (stereo not drawn), the activation is -0.33%. Take `CCNC(=O)C1(C)CCCN(Cc2noc(-c3ccccc3OC)n2)C1` (stereo not drawn): the activation is 1.13%. `Cc1nc(-c2ccc(Cl)cc2)sc1C1(C)CC(c2ccccc2F)=NO1` (stereo not drawn): the activation is -0.32%. Take `O=c1[nH]cnc(O)c1C(c1ccc(F)cc1)c1c(O)nc[nH]c1=O`: the activation was 0.85%.

Take `COc1cc(N2C(=O)CC3(CCCC3)CC2=O)cc(OC)c1OC`: the activation was 1.4%. Consider `CCOC(=O)C=Cc1ccc(C(=O)OCC)[nH]1`, for which the activation was 5.25%.

Consider `CCOC(=O)c1cnc(SC)nc1Sc1ccc(Cl)cc1Cl`, for which the activation is -3.12%.

Take `CC(C)C[C@H](NC(=O)NCCc1ccc(Cl)cc1)C(=O)O`: the activation was -0.97%.

Regarding `CCCn1nc2cc(C(=O)NCc3ccccc3)ccc2c1OCC`, the activation is -0.79%. As to `CC(C)CCN1CCN(Cc2cn[nH]c2C2CCCCC2)CC1CCO` (stereo not drawn), the activation was -10.3%. Turning to `Cc1cc(C)cc(NC(=O)N(C)Cc2ccccc2)c1`, the activation is -2.57%. As for `CCc1ccc(NC(=O)C(C)OC(=O)/C=C/c2cccc([N+](=O)[O-])c2)cc1` (stereo not drawn), the activation is -0.62%. As to `Cc1ccsc1C(=O)NNC(=O)COc1ccc(Br)cc1`, the activation is 2.78%. The same measure for `CCOC(=O)Cn1c(=O)oc2cc(S(=O)(=O)NCC3CCCO3)ccc21` (stereo not drawn): 1.72%; for `O=C(NC(=S)Nc1ccc(Cl)cc1Cl)C1CC1`: -3.08%. Turning to `CC(=O)OC(C)C[N+](C)(C)C` (stereo not drawn), the activation was 99.8% (active). Take `O=C(Cn1nc(Cc2cccnc2)c2ccccc2c1=O)NCC1COc2ccccc2O1` (stereo not drawn): the activation was 1.51%. Regarding `CC(=O)Nc1ccc(S(=O)(=O)N(C)c2ccc(OCC(=O)OCC(=O)N3CCCCC3)cc2)cc1`, the activation was 0.4%.

Consider `O=C(CCS(=O)(=O)c1cccc2nonc12)NCCc1ccccc1Cl`, for which the activation is -0.36%. As for `COC(=O)c1ccc(OC(=O)c2nn(C)cc2Cl)c(OC)c1`, the activation is -3.16%.

For `Cc1cc(=O)oc2c3c(cc(OCC(=O)NCCC(=O)N[C@@H](C)C(=O)O)c12)OC(C)(C)CC3`, the activation is -2.41%. On to `CCC(C)C1(C2CCCC2)NC(=O)NC1=O` (stereo not drawn), for which the activation was -2.24%.

In the case of `Cc1c(C(=O)NCc2ccc(C#N)cc2)sc(=O)n1Cc1ccc(C(=O)N(C)C)cc1`, the activation was 0.99%. On to `CC(=O)OCCC(C)C`, for which the activation was 1.99%.

As to `Cc1cccc(C)c1NC(=O)CNC(=O)Cc1ccc(Br)cc1`, the activation is -2.94%.

With `COC(=O)c1c(NC(=O)c2ccccc2F)sc2c1C(C(=O)OC)CC2` (stereo not drawn), the activation was 0.55%. With `COc1cccc(CNc2nc3cc(-c4csc5ccccc45)sc3c(=O)n2C)c1`, the activation is -0.3%. `O=[N+]([O-])c1cc(C(F)(F)F)ccc1NCCc1ccncc1`: the activation was -2.99%.

On to `Nc1nc2c(ncn2[C@@H]2O[C@H](CNCc3ccc(OCCCN4CCOCC4)cc3)[C@@H](O)[C@H]2O)c(=O)[nH]1`, for which the activation was 0.62%. In the case of `COc1cc(Cl)c(S(=O)(=O)n2cnc(C)c2)cc1Cl` it was 0.51%.

As for `CCC(C(=O)Nc1ccc(C(C)C)cc1)c1ccccc1` (stereo not drawn), the activation is 35.8% (active). `COc1ccc(NS(=O)(=O)c2ccc(C)c(C(=O)NNC(=O)c3csc(N4CCOCC4)n3)c2)cc1`: the activation was -2.51%.

Turning to `Nc1ccc2nc3c(=O)[nH]c(=S)[nH]c3nc2c1`, the activation is 13.3%. As for `c1ccc2c(c1)OCC(CNc1ncnc3nc[nH]c13)O2` (stereo not drawn), the activation is 108% (active).

`COc1ccc(C(=O)NC(Cc2ccc(OC(=O)c3ccc(OC)cc3)cc2)C(=O)O)cc1` (stereo not drawn): the activation was 0.61%. For the molecule `CC1(C)OC(=O)C2=C(CC(c3ccccc3)OC2CCc2ccccc2)O1` (stereo not drawn), the activation is -0.45%. `CCC(CC)NC(=O)CSc1nnc(-c2c[nH]c3ccccc23)o1`: the activation was -0.74%. Regarding `CC(C)[C@H](NC(=O)N1CC(=O)Nc2ccccc21)C(=O)N[C@@H](Cc1c[nH]c2ccccc12)C(=O)O`, the activation is 1.96%.

Regarding `COc1ccc(OC)c(CN2C(=O)CCC2(C)c2nnnn2Cc2ccccc2)c1` (stereo not drawn), the activation is 2.06%. In the case of `CCCCC(=O)Nc1ccc2c(c1)C(=O)NC2=O` it was -1.75%; in that of `COc1ccc(C(=O)/C=C/Nc2ccccn2)cc1`, 78% (active).

With `CCCCOC(=O)Nc1nccs1`, the activation is 1.28%. Take `O=C1C(=O)N(CC2COc3ccccc3O2)c2ccccc21` (stereo not drawn): the activation is 26.9% (active).

Turning to `COCCNc1ccc(-c2n[nH]c(=O)c3ccccc23)cc1[N+](=O)[O-]`, the activation is -2.62%. In the case of `O=C(COc1ccc([N+](=O)[O-])cc1Cl)Nn1cnnc1` it was -0.29%; in that of `O=C(Cc1c(Cl)cccc1Cl)NC1CC1`, -4.03%. As to `O=C(COc1nc2ccccc2nc1N1CCOCC1)NCC(F)(F)F`, the activation is -2.71%. The same measure for `Cc1c(NC(=O)COC(=O)/C=C/c2cccc(F)c2)c(=O)n(-c2ccccc2)n1C`: 0.67%.

As for `Cc1cccc(N=C2NC(=O)CS2)c1C`, the activation was 2.4%.

For `Cn1nc(N)c2ncc(C(Cl)(Cl)Cl)nc21`, the activation was -0.27%. In the case of `C[C@H]1COC(=O)[C@H](CC(=O)OC(C)(C)C)C/C=C\C[C@@H](CC(=O)N[C@H](CO)Cc2ccccc2)C(=O)N1` it was 0.74%; in that of `O=C(Cc1ccc(Cl)cc1)NC(=S)Nc1ccccc1O`, 75.2% (active); in that of `O=C(O)CC/C(=N\NC(=O)c1ccc(F)cc1)c1ccc(Br)cc1`, -1.22%. As for `Cc1ccc(C)c(NS(=O)(=O)c2ccc(OCC(=O)NCc3cccnc3)cc2)c1`, the activation was -1.65%. On to `Cc1ccc(C(=O)N(CC(=O)NC2CCCC2)c2ccc(F)cc2)s1`, for which the activation was -2.46%.

As to `CC12CN3CC(C)(CN(C1)C3c1ccc(Cl)cc1Cl)C2=O` (stereo not drawn), the activation is 0.42%. In the case of `CC(=O)NC1=NN(C(C)=O)C(C)(c2ccc(C)cc2)S1` (stereo not drawn) it was 1.09%; in that of `CN(C)c1ccc(C(CNC(=O)c2ccc(F)cc2)c2c[nH]c3ccccc23)cc1` (stereo not drawn), -4.52%; in that of `NS(=O)(=O)c1cccc(NC(=O)CC23CC4CC(CC(Br)(C4)C2)C3)c1`, -1.18%. In the case of `COc1cc(/C=C2/SC(=S)N(Cc3ccccc3)C2=O)cc(OC)c1O` it was 24.1% (active).

Regarding `CC#CC[N+](C)(C)CCCCCC`, the activation is -16.5%. `CC(C)(C)N(Cc1ccccc1)C(=O)c1ccncc1`: the activation was -0.8%. On to `O=C1C(=O)N(c2ccccc2)c2ccccc21`, for which the activation was 15.5%. In the case of `CCOC(=O)CNc1nc2ccccc2n2c(C)nnc12` it was 1.28%; in that of `COc1cccc(C(=O)NNC(=O)/C=C/c2ccccc2)c1`, -2.95%. Regarding `CCOCCCNC(=O)c1ccc(CS(=O)(=O)c2cccc(C(F)(F)F)c2)o1`, the activation is -2.51%. For the molecule `COC(=O)c1sccc1-n1cccc1C(=O)C(=O)N1CCCCC1`, the activation was -2.31%. Consider `Cn1cccc1C(C#N)c1ccccc1C#N` (stereo not drawn), for which the activation was -3.67%.

In the case of `COc1ccc(CCN2C(=O)c3[nH]nc(-c4ccccc4O)c3C2c2ccc(C)cc2)cc1OC` (stereo not drawn), the activation is -2.41%. As for `O=C(C1CCN(S(=O)(=O)c2cccs2)CC1)N1CCCCCC1`, the activation was -3.68%. In the case of `O=c1[nH]oc(O)c1-c1ncc(C(F)(F)F)cc1Cl` it was -1.47%; in that of `CC1=CC=CN2C1=NC(=O)CC2(C)C(=O)N(CC(=O)NC1CCCC1)c1ccccc1C` (stereo not drawn), 0.83%; in that of `CC(=O)NCC(=O)N(Cc1ccco1)C1(C(=O)NC2CCCC2)CCCCC1`, -0.72%. Take `N#CC1(NC(=O)COC(=O)CCN=C2NS(=O)(=O)c3ccccc32)CCCCC1`: the activation was -5.2%. In the case of `CC(NC(=O)c1ccco1)c1ccc2c(c1)OCO2` (stereo not drawn) it was -1.73%; in that of `COc1ccc(SCCN2CCN(CC(C)C)CCC2=O)cc1`, 1.8%; in that of `CCN(CC)CCCNC(=O)c1ccc2c(=O)n(Cc3ccc4c(c3)OCO4)c(=S)[nH]c2c1`, -16.7%. In the case of `CN(c1ccccn1)c1ncnc2[nH]ncc12` it was -0.14%. Consider `COc1ccc(-c2n[nH]c(C)c2-c2ccc(OC)c(OC)c2)c(O)c1`, for which the activation was 29.1% (active). As for `Cc1cc(NC(=O)Nc2ccccc2[N+](=O)[O-])no1`, the activation is -2.19%. Take `COc1ccc(S(=O)(=O)N2CCC(C(=O)NCCC(=O)Nc3ccccc3OC)CC2)cc1`: the activation is -1.33%.

`COc1ccc(N2C(=O)C3C(C2=O)C(C(=O)c2ccccc2)N2CCCC32)cc1` (stereo not drawn): the activation is 1.81%.
